# Data taken from PubChem BioAssay (EPA / NIEHS).
# Activity calls are given as the source filed them. The calls were made as follows: active = hit-call score of the fitted dose curve at least 0.9, where 1 is the maximum; inactive = score below 0.9.
# Read-out: CD38, CD38 (gene 952)
# Assay: BSK_SAg_CD38: BioMAP Diversity Plus: SAg Assay for CD38 Biomarker Activity (AID 2283087)
# Details: primary human HUVEC with PBMC; actives raise or lower the signal
# Procedure: BSK_SAg is a cell-based, multiplexed-readout assay that uses umbilical vein endothelium and peripheral blood mononuclear cells, a human vascular primary cell co-culture, with measurements taken at 24 hours after chemical dosing in a 96-well plate.BSK_SAg_CD38 is one of 10 assay component(s) measured or calculated from the BSK_SAg assay. It is designed to make measurements of enzyme-linked immunosorbent assay, a form of binding reporter, as detected with fluorescence intensity signals by Enzyme-linked immunosorbent assay technology.Data from the assay component BSK_SAg_CD38 was analyzed into 1 assay endpoint. This assay endpoint, BSK_SAg_CD38, was analyzed with bidirectional fitting relative to DMSO as the negative control and baseline of activity. Using a type of binding reporter, gain or loss-of-signal activity can be used to understand changes in the signaling as they relate to the gene CD38. Furthermore, this assay endpoint can be referred to as a primary readout, because this assay has produced multiple assay endpoints where this one serves a signaling function. To generalize the intended target to other relatable targets, this assay endpoint is annotated to the cytokine intended target family, where the subfamily is other cytokine.
# The levels of cell surface (or secreted, indicated by the prefix "s") biomarker endpoints were measured by ELISA. Overt cytotoxicity to cells in confluent adherent cultures (all systems other than the BT system) was assessed by measuring total protein levels using sulforhodamine B (SRB) staining in parallel cultures at the time of biomarker measurements, indicated as SRB endpoints. For proliferation assays for adherent cell types, individual cell types are cultured at sub-confluence and relative cell numbers quantified by SRB staining at time points optimized for each system (48 h: 3C and CASM3C systems; 72 h: BT and HDF3CGF systems; 96 h: SAg system). SRB was performed by staining cells with 0.1% SRB after fixation with 10% TCA and reading wells at 560 nm.Viability and proliferation of PBMC (T cells) was quantified by Alamar Blue reduction for the SAg and BT systems. For PBMC viability (referred to as PBMC Cytotoxicity within the assay endpoint names), cells were plated (75,000/well in a 96-well plate) and then chemical samples added for 1 h before addition of activators, SEB and TSST-1 (20 ng/mL final concentration each). Cells were incubated for 90 h. Then, Alamar Blue (20 uL/well) (Invitrogen, Cat DAL1100) was added for 6 h, and the plates were read with a fluorescence microplate reader at 546/580 nm (excitation/emission). For PBMC proliferation, cells were plated and activated as above but incubated for only 16 h prior to addition of Alamar Blue. Plates were read after 6 h.
Compound,outcome,AC50
CN(C)c1ccccc1,inactive,
Cc1ccc(N)c(N)c1,inactive,
CN(C)c1ccc(C(=O)c2ccc(N(C)C)cc2)cc1,,20 µM (active)
CS(=O)(=O)NC(=O)c1cc(Oc2ccc(C(F)(F)F)cc2Cl)ccc1[N+](=O)[O-],inactive,
CCOc1cccc(C2(N3CCN(c4ccccc4)CC3)CCC(C)CC2)c1 (stereo not given),inactive,
O=C(Nc1ccccc1)c1ccccc1I,inactive,
N#CC(Br)(Br)C(N)=O,inactive,
Clc1ccccc1Cl,inactive,
Cc1ccc(N)cc1,inactive,
Nc1ccc([N+](=O)[O-])cc1,inactive,
CCCCCCCCOC(=O)c1ccc(C(=O)OCCCCCCCC)c(C(=O)OCCCCCCCC)c1,inactive,
CC(C)(OOC(C)(C)c1ccccc1)c1ccccc1,,33.5 µM (active)
Cc1ccc([N+](=O)[O-])cc1,inactive,
ClC1=C(Cl)[C@]2(Cl)[C@H]3[C@H]([C@@H]4C=C[C@H]3C4)[C@@]1(Cl)C2(Cl)Cl,,16.8 µM (active)
CCCCCCCCn1sccc1=O,,7.73 µM (active)
[O-][Cl+]O,inactive,
O=Cc1ccco1,inactive,
CCN(CC)CCO,inactive,
CN(C)[C@@H]1C(=O)C(C(N)=O)=C(O)[C@@]2(O)C(=O)C3=C(O)c4c(O)cccc4[C@@](C)(O)[C@H]3C[C@@H]12,inactive,
[Cl-].[Cl-].[Hg+2],,36.6 µM (active)

Compound,outcome,AC50
CC(C)(C)C(O)(CCc1ccc(Cl)cc1)Cn1cncn1 (stereo not given),inactive,
O=C(N[C@H](c1ccccc1)[C@@H]1CN2CCC1CC2)c1c(Cl)ccc(C(F)(F)F)c1Cl,,29.7 µM (active)
O=P(OCCCl)(OCCCl)OCCCl,inactive,
CC(C)COC(=O)c1ccccc1C(=O)OCC(C)C,inactive,
CCC(C)c1ccc(O)cc1 (stereo not given),inactive,
CCN(CC)N=O,inactive,
CO[C@@H]1[C@H](OC(=O)NC(=O)CCl)CC[C@]2(CO2)[C@H]1[C@@]1(C)O[C@@H]1CC=C(C)C,,6.2 µM (active)
CC(C)(C)OOC(=O)c1ccccc1,inactive,
c1ccc(N=Nc2ccccc2)cc1,inactive,
Brc1ccc(Oc2ccccc2)cc1,inactive,
COC(=O)Nc1nc2ccccc2[nH]1,inactive,
CC(O)CCO (stereo not given),inactive,
O=C1CCCO1,inactive,
Cc1ccc(N=C=O)cc1N=C=O,inactive,
Cc1cc(N=Nc2ccccc2C)ccc1N,,32.4 µM (active)
O=C(O)C1C2CCC(O2)C1C(=O)O (stereo not given),inactive,
Nc1ccc(N=Nc2ccccc2)cc1,inactive,
Nc1ccc(Cl)cc1N,,6.44 µM (active)
N#CC(Br)Br,inactive,
Nc1ccc(Cc2ccc(N)cc2)cc1,inactive,
